Results published in PubChem BioAssay AID1159580 (chemical genetic matrix, 2015).
Hit rate of the full screen: of about 5,500 compounds, about 2,000 (36%) were called active. Roughly 18% stayed inconclusive and do not appear here. No stated cut-off is given here; in the data, active means normalized growth mostly below about 0.91 (no sharp cut-off); inconclusive means no clear call, values can overlap the other calls; inactive means mostly above about 0.92. The list shows a part of the results.

Assay: chemical genetic growth profiling, strain panel (AID 1159580);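 further: tested at 20 µM; growth read once vehicle control cultures reached saturation at 30 °C; 1 = growth at the plate median or of vehicle wells; lower values mean less growth of the strain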
Conditions: growth OD

Measured: normalized growth

CC1(C)C(C=C(Cl)Cl)C1C(=O)OC(C#N)c1cccc(Oc2ccccc2)c1 (stereo unspecified)
inactive: S. cerevisiae deletion strains, locus YAL013W, strain DEP1, hits give low values 0.996 | S. cerevisiae deletion strains, locus YBR021W, strain FUR4, hits give low values 0.962 | S. cerevisiae deletion strains, locus YBR229C, strain ROT2, hits give low values 0.986 | S. cerevisiae deletion strains, locus YCL029C, strain bik1, hits give low values 1.01 | S. cerevisiae deletion strains, locus YDL035C, strain GPR1, hits give low values 0.998 | S. cerevisiae deletion strains, locus YDL074C, strain BRE1, hits give low values 1.01 | S. cerevisiae deletion strains, locus YDL101C, strain DUN1, hits give low values 0.993 | S. cerevisiae deletion strains, locus YDL134C, strain PPH21, hits give low values 0.995 | S. cerevisiae deletion strains, locus YDL185W, strain tfp1, hits give low values 0.996 | S. cerevisiae deletion strains, locus YDL192W, strain arf1, hits give low values 1 | S. cerevisiae deletion strains, locus YDR101C, strain arx1, hits give low values 0.996 | S. cerevisiae deletion strains, locus YDR150W, strain NUM1, hits give low values 1 | S. cerevisiae deletion strains, locus YDR162C, strain NBP2, hits give low values 1.02 | S. cerevisiae deletion strains, locus YDR318W, strain mcm21, hits give low values 0.983 | S. cerevisiae deletion strains, locus YDR388W, hits give low values 1 | S. cerevisiae deletion strains, locus YDR502C, strain sam2, hits give low values 0.998 | S. cerevisiae deletion strains, locus YEL061C, strain CIN8, hits give low values 0.999 | S. cerevisiae deletion strains, locus YER110C, hits give low values 0.99 | S. cerevisiae deletion strains, locus YER155C, strain BEM2, hits give low values 0.999 | S. cerevisiae deletion strains, locus YER167W, strain BCK2, hits give low values 0.987 | S. cerevisiae deletion strains, locus YGL078C, strain dbp3, hits give low values 1 | S. cerevisiae deletion strains, locus YGL086W, strain mad1, hits give low values 0.954 | S. cerevisiae deletion strains, locus YGL248W, strain PDE1, hits give low values 0.983 | S. cerevisiae deletion strains, locus YGR078C, strain PAC10, hits give low values 1.01 | S. cerevisiae deletion strains, locus YGR135W, strain pre9, hits give low values 0.992 | S. cerevisiae deletion strains, locus YGR229C, strain SMI1, hits give low values 1 | S. cerevisiae deletion strains, locus YGR252W, strain gcn5, hits give low values 0.95 | S. cerevisiae deletion strains, locus YHR030C, strain SLT2, hits give low values 0.99 | S. cerevisiae deletion strains, locus YHR079C, strain IRE1 (second series), hits give low values 1 | S. cerevisiae deletion strains, locus YHR094C, strain hxt1, hits give low values 0.998 | S. cerevisiae deletion strains, locus YHR129C, strain ARP1, hits give low values 0.997 | S. cerevisiae deletion strains, locus YHR200W, strain rpn10, hits give low values 0.992 | S. cerevisiae deletion strains, locus YIL066C, strain RNR3, hits give low values 0.98 | S. cerevisiae deletion strains, locus YIL073C, strain SPO22, hits give low values 0.99 | S. cerevisiae deletion strains, locus YIL125W, strain kgd1, hits give low values 1.01 | S. cerevisiae deletion strains, locus YIR030C, strain dcg1, hits give low values 0.998 | S. cerevisiae deletion strains, locus YJL095W, strain BCK1, hits give low values 1.01 | S. cerevisiae deletion strains, locus YJL134W, strain LCB3, hits give low values 0.984 | S. cerevisiae deletion strains, locus YJL168C, strain set2, hits give low values 1 | S. cerevisiae deletion strains, locus YJL187C, strain SWE1 (second series), hits give low values 1 | S. cerevisiae deletion strains, locus YJR043C, strain POL32, hits give low values 0.987 | S. cerevisiae deletion strains, locus YJR075W, strain HOC1, hits give low values 0.998 | S. cerevisiae deletion strains, locus YKL009W, strain mrt4, hits give low values 0.96 | S. cerevisiae deletion strains, locus YKL068W, hits give low values 1 | S. cerevisiae deletion strains, locus YKL085W, strain MDH1 (second series), hits give low values 0.992 | S. cerevisiae deletion strains, locus YKL085W, strain MDH1, hits give low values 0.992 | S. cerevisiae deletion strains, locus YKL190W, strain CNB1, hits give low values 1 | S. cerevisiae deletion strains, locus YKR001C, strain vps1, hits give low values 0.976 | S. cerevisiae deletion strains, locus YLR039C, strain RIC1, hits give low values 0.969 | S. cerevisiae deletion strains, locus YLR058C, strain SHM2, hits give low values 0.993 | S. cerevisiae deletion strains, locus YLR102C, strain apc9, hits give low values 1 | S. cerevisiae deletion strains, locus YLR262C, strain YPT6, hits give low values 0.99 | S. cerevisiae deletion strains, locus YLR268W, strain sec22, hits give low values 1 | S. cerevisiae deletion strains, locus YLR330W, strain CHS5, hits give low values 0.995 | S. cerevisiae deletion strains, locus YLR342W, strain FKS1 (second series), hits give low values 0.951 | S. cerevisiae deletion strains, locus YLR371W, strain rom2, hits give low values 1 | S. cerevisiae deletion strains, locus YLR418C, strain cdc73, hits give low values 1.05 | S. cerevisiae deletion strains, locus YML016C, strain PPZ1, hits give low values 0.994 | S. cerevisiae deletion strains, locus YML032C, strain rad52, hits give low values 0.98 | S. cerevisiae deletion strains, locus YML124C, strain tub3, hits give low values 0.998 | S. cerevisiae deletion strains, locus YMR078C, strain ctf18, hits give low values 0.98 | S. cerevisiae deletion strains, locus YMR223W, strain ubp8, hits give low values 0.974 | S. cerevisiae deletion strains, locus YMR263W, strain SAP30, hits give low values 1.01 | S. cerevisiae deletion strains, locus YMR307W, strain GAS1, hits give low values 0.94 | S. cerevisiae deletion strains, locus YNL067W, strain RPL9B, hits give low values 1.01 | S. cerevisiae deletion strains, locus YNL128W, strain TEP1, hits give low values 1 | S. cerevisiae deletion strains, locus YNL153C, strain GIM3, hits give low values 1.01 | S. cerevisiae deletion strains, locus YNL233W, strain BNI4, hits give low values 1.01 | S. cerevisiae deletion strains, locus YNL250W, strain rad50, hits give low values 0.993 | S. cerevisiae deletion strains, locus YNL271C, strain bni1, hits give low values 0.998 | S. cerevisiae deletion strains, locus YNL298W, strain CLA4, hits give low values 0.964 | S. cerevisiae deletion strains, locus YNL307C, strain MCK1, hits give low values 0.991 | S. cerevisiae deletion strains, locus YNL322C, strain KRE1, hits give low values 0.994 | S. cerevisiae deletion strains, locus YNR052C, strain pop2, hits give low values 0.979 | S. cerevisiae deletion strains, locus YOL006C, strain TOP1, hits give low values 1.03 | S. cerevisiae deletion strains, locus YOL012C, strain htz1 1.96 | S. cerevisiae deletion strains, locus YOL147C, strain pex11, hits give low values 1.01 | S. cerevisiae deletion strains, locus YOR061W, strain CKA2, hits give low values 0.997 | S. cerevisiae deletion strains, locus YOR069W, strain VPS5, hits give low values 0.995 | S. cerevisiae deletion strains, locus YOR136W, strain idh2, hits give low values 1 | S. cerevisiae deletion strains, locus YOR144C, strain elg1, hits give low values 0.997 | S. cerevisiae deletion strains, locus YOR184W, strain ser1, hits give low values 0.983 | S. cerevisiae deletion strains, locus YOR316C, strain cot1, hits give low values 0.996 | S. cerevisiae deletion strains, locus YPL055C, strain LGE1, hits give low values 1.03 | S. cerevisiae deletion strains, locus YPL241C, strain CIN2, hits give low values 1 | S. cerevisiae deletion strains, locus YPR119W, strain clb2, hits give low values 1.01 | S. cerevisiae deletion strains, locus YPR141C, strain kar3, hits give low values 0.992 | S. cerevisiae deletion strains, locus YPR163C, strain tif3, hits give low values 1.01 | S. cerevisiae deletion strains, locus YPR167C, strain met16, hits give low values 0.99 | S. cerevisiae deletion strains, strain wtn01, hits give low values 0.991 | S. cerevisiae strains, strain wild type, hits give low values 1.01
